# Test results taken from PMC7862700, “An all-to-all approach to the identification of sequence-specific readers for epigenetic DNA modifications on cytosine”.
# What was measured:
# Experiment in all cases: DAPPL (digital affinity profiling via proximity ligation, sequencing); 10 mM Tris-HCl pH 7.5, 50 mM NaCl, 1 mM DTT, 4% glycerol, room temperature, 30 min; GST-TFs on glutathione beads, 16-mer random dsDNA library, 0.1% formaldehyde crosslink after washing; high values mean tight binding
# [1] = target: T1, FLI1 (Homo sapiens, UniProt Q01543 1-452); details: protein: recombinant; tags: N-terminal GST; dsDNA, one strand shown
# T1 sequence: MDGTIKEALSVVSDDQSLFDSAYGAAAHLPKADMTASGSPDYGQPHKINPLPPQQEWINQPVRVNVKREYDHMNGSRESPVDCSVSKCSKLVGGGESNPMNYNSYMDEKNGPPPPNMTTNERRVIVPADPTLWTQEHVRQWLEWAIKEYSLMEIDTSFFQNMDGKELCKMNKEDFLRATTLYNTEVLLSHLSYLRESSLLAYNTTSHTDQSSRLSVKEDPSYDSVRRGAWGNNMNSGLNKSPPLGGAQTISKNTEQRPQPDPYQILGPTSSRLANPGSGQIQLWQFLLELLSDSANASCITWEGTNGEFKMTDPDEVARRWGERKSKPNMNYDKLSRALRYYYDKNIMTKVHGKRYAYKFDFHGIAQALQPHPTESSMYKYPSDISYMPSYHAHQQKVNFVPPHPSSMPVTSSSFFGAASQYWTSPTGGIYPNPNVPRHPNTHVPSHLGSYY
# Outline: (§1)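 Human transcription factors carrying a GST fusion were produced in yeast, bound to glutathione beads, tagged with DNA barcodes and pooled together with a tag-only sample. Each pool was held with 200 nmole of a random double-stranded 16-mer DNA library in Tris/NaCl/DTT/glycerol buffer for 30 min at room temperature, then washed, crosslinked in 0.1% formaldehyde, proximity-ligated with BsaI/T4 ligase (1 h, 37 °C), PCR-amplified and sequenced on an Illumina NextSeq500. Binding signal is the read frequency of each hexamer for a given factor divided by its frequency in the tag-only sample.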
# [2] = target: T2, ELK1 (Homo sapiens, UniProt P19419 1-428); details: protein: recombinant; tags: N-terminal GST; dsDNA, one strand shown
# T2 sequence: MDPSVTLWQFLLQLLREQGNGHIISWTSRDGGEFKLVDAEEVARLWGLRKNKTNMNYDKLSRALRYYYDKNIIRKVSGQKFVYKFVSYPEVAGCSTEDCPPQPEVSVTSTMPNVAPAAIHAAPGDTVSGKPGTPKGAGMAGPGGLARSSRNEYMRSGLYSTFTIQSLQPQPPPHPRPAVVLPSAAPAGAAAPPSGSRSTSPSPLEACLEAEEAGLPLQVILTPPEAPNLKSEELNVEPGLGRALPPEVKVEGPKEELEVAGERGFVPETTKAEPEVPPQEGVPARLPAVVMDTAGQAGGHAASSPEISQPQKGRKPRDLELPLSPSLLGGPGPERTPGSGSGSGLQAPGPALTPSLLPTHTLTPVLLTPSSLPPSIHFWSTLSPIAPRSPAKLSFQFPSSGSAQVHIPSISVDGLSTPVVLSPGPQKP
# Outline: as §1
# [3] = target: T3, GABPA (Homo sapiens, UniProt Q06546 1-454); details: protein: recombinant; tags: N-terminal GST; dsDNA, one strand shown
# T3 sequence: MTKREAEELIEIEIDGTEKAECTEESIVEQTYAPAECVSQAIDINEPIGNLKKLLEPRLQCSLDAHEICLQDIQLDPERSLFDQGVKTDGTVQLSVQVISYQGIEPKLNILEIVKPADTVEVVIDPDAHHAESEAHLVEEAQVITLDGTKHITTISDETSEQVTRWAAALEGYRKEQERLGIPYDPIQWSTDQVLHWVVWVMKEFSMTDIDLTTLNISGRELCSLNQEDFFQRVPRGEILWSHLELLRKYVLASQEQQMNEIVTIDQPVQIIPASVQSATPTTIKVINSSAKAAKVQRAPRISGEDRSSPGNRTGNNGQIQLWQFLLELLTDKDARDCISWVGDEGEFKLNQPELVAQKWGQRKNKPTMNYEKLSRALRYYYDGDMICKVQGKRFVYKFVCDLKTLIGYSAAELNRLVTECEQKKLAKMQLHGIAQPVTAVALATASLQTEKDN
# Outline: as §1
# [4] = target: T4, ERG (Homo sapiens, UniProt P11308 1-479); details: protein: recombinant; tags: N-terminal GST; dsDNA, one strand shown
# T4 sequence: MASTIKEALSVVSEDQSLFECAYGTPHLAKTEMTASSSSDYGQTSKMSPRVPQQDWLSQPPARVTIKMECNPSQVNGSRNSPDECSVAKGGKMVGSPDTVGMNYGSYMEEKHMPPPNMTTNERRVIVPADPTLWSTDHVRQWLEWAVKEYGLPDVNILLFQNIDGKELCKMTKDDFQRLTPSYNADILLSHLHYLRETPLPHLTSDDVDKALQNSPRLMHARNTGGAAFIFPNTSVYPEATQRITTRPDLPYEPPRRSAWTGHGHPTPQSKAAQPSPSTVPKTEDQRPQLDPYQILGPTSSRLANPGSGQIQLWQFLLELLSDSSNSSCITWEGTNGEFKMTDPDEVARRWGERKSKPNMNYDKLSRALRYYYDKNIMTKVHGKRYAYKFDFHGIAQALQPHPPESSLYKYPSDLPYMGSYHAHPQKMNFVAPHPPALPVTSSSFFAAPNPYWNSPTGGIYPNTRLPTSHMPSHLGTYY
# Outline: as §1
# [5] = target: ELF1 (Homo sapiens, UniProt P32519 1-619); details: protein: recombinant; tags: N-terminal GST; dsDNA, one strand shown
# Chain of ELF1 (P32519 whole entry): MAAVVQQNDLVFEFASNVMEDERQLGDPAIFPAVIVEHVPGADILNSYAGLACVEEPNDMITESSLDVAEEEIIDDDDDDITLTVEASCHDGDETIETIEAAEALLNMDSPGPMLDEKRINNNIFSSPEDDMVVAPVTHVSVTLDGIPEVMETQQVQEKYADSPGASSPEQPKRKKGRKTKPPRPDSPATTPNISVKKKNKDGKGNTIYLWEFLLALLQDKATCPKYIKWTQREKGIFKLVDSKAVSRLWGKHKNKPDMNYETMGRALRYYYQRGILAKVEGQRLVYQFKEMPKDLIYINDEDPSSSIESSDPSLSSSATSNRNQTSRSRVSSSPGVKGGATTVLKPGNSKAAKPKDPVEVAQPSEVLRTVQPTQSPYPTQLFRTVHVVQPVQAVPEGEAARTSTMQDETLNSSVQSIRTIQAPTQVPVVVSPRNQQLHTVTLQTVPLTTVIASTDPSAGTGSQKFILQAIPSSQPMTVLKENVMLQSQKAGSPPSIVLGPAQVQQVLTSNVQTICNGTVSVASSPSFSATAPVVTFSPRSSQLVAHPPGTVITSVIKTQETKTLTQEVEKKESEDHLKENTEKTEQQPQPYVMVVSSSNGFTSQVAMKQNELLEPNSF
# Outline: as §1
# [6] = target: T5, EHF (Homo sapiens, UniProt Q9NZC4 1-300); details: protein: recombinant; tags: N-terminal GST; dsDNA, one strand shown
# T5 sequence: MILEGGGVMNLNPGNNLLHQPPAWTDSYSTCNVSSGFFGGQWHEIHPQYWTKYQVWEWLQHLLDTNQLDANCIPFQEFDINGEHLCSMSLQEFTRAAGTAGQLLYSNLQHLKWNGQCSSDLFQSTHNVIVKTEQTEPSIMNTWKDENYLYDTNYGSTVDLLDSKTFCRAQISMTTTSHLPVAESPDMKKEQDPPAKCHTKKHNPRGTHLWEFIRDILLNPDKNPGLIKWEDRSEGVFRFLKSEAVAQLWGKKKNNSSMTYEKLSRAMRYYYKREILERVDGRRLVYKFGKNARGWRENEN
# Outline: as §1
# [7] = target: SPI1 (Homo sapiens, UniProt P17947 1-270); details: protein: recombinant; tags: N-terminal GST; dsDNA, one strand shown
# Outline: as §1
# [8] = target: SPIB (Homo sapiens, UniProt Q01892 1-262); details: protein: recombinant; tags: N-terminal GST; dsDNA, one strand shown
# Chain of SPIB (Q01892 whole entry): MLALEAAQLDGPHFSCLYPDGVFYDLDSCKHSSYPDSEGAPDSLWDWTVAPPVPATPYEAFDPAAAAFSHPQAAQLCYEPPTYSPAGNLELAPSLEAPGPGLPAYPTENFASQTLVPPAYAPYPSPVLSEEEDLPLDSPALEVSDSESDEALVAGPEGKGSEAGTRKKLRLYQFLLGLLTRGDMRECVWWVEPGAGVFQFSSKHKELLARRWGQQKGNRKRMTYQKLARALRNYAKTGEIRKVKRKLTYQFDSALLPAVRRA
# Outline: as §1
# [9] = target: T6, ELK3 (Homo sapiens, UniProt P41970 1-407); details: protein: recombinant; tags: N-terminal GST; dsDNA, one strand shown
# T6 sequence: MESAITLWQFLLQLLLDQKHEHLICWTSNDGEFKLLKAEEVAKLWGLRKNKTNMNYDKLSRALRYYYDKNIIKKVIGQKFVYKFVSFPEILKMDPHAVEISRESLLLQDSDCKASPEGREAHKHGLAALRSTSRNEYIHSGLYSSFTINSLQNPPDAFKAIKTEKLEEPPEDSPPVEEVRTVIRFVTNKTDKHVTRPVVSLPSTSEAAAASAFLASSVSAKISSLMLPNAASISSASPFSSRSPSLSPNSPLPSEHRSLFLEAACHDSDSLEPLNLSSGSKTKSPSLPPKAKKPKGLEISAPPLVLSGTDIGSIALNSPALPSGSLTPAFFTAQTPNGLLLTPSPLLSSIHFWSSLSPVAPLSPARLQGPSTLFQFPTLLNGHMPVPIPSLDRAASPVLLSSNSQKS
# Outline: as §1
# [10] = target: T7, FEV (Homo sapiens, UniProt Q99581 1-238); details: protein: recombinant; tags: N-terminal GST; dsDNA, one strand shown
# T7 sequence: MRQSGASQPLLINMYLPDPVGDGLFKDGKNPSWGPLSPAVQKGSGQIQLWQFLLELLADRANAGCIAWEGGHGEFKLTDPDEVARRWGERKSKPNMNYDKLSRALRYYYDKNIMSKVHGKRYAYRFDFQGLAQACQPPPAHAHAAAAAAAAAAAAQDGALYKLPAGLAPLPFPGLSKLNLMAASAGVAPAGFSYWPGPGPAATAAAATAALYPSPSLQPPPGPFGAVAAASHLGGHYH
# Outline: as §1
# [11] = target: ETV5 (Homo sapiens, UniProt P41161 1-510); details: protein: recombinant; tags: N-terminal GST; dsDNA, one strand shown
# Chain of ETV5 (P41161 whole entry): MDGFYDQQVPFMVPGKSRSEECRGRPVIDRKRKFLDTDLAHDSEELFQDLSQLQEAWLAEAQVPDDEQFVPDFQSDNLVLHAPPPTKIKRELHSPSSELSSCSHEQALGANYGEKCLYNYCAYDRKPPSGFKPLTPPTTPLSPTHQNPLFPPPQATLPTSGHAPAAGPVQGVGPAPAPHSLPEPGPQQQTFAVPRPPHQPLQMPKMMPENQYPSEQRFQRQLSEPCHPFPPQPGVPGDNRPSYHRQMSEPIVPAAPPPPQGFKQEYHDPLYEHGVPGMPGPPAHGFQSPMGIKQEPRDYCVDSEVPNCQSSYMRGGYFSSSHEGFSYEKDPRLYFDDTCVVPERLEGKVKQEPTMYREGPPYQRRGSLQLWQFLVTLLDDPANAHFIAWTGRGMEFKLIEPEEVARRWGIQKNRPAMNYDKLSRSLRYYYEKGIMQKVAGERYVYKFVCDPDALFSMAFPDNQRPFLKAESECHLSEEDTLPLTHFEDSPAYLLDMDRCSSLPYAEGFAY
# Outline: as §1
# [12] = target: HSF1 (Homo sapiens, UniProt Q00613 1-529); details: protein: recombinant; tags: N-terminal GST; chain copies: 3; dsDNA, one strand shown
# Chain of HSF1 (Q00613 whole entry): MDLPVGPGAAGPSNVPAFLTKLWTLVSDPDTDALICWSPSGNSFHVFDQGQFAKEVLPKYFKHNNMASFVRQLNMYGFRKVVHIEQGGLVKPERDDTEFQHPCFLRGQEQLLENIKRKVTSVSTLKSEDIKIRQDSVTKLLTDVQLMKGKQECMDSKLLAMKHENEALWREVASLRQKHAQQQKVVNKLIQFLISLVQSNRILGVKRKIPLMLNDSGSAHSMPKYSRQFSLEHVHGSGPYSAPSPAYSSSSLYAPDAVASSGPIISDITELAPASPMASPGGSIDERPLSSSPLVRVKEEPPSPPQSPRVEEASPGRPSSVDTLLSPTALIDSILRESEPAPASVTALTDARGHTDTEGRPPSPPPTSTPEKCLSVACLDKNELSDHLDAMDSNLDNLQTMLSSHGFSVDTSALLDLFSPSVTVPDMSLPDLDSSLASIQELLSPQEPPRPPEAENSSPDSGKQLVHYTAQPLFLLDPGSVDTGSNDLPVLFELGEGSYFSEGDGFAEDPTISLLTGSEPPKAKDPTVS
# Outline: as §1
# [13] = target: T8, SPIC (Homo sapiens, UniProt Q8N5J4 1-248); details: protein: recombinant; tags: N-terminal GST; dsDNA, one strand shown
# T8 sequence: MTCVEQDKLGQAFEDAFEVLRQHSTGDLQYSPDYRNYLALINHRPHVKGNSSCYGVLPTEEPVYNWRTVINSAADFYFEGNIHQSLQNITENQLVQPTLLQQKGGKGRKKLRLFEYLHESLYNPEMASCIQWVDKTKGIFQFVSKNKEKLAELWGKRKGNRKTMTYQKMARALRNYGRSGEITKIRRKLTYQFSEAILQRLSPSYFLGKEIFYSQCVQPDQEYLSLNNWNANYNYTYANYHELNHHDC
# Outline: as §1
# [14] = target: ELF4 (Homo sapiens, UniProt Q99607 1-663); details: protein: recombinant; tags: N-terminal GST; dsDNA, one strand shown
# Chain of ELF4 (Q99607 whole entry): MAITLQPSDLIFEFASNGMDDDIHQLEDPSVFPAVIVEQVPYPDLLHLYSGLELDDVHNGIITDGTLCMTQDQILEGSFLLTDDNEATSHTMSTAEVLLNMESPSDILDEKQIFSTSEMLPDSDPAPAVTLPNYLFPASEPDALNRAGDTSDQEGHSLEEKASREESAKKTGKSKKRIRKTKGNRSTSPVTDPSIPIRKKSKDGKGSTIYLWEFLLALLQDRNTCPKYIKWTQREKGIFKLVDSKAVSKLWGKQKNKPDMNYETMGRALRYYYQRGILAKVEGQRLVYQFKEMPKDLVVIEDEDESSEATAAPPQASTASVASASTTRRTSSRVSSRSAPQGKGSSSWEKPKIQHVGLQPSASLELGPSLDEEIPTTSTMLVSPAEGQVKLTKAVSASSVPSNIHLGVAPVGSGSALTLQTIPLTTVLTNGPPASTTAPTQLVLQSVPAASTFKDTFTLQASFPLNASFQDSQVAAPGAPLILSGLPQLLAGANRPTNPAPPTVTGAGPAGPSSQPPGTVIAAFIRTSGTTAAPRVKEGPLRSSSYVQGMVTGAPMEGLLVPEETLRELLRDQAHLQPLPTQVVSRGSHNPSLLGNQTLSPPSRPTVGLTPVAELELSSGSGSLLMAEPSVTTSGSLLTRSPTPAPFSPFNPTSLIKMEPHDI
# Outline: as §1
# [15] = target: T9, ELK4 (Homo sapiens, UniProt P28324-2 1-405); details: protein: recombinant; tags: N-terminal GST; dsDNA, one strand shown
# T9 sequence: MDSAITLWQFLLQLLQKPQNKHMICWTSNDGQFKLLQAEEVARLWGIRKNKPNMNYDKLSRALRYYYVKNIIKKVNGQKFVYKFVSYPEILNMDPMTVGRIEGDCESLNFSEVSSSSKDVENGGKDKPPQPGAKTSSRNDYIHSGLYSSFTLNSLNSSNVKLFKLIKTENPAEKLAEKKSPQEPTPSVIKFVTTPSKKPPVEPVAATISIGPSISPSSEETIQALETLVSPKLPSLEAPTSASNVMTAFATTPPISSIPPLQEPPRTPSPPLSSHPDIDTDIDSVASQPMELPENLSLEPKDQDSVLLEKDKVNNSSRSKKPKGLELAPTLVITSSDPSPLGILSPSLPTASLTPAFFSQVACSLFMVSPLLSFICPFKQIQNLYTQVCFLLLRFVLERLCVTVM
# Outline: as §1
# [16] = target: T10, ETV2 (Homo sapiens, UniProt O00321 1-342); details: protein: recombinant; tags: N-terminal GST; dsDNA, one strand shown
# T10 sequence: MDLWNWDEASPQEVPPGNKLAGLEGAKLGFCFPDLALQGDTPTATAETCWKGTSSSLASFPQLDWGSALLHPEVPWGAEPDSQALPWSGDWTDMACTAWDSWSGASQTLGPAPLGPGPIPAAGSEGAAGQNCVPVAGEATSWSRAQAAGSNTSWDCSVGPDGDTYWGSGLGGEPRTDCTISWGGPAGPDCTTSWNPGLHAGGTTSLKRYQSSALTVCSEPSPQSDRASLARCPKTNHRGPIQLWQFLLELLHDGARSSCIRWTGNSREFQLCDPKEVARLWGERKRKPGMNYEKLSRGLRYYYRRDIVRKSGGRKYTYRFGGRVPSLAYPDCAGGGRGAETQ
# Outline: as §1
# [17] = target: T11, ELF3 (Homo sapiens, UniProt P78545 1-371); details: protein: recombinant; tags: N-terminal GST; dsDNA, one strand shown
# T11 sequence: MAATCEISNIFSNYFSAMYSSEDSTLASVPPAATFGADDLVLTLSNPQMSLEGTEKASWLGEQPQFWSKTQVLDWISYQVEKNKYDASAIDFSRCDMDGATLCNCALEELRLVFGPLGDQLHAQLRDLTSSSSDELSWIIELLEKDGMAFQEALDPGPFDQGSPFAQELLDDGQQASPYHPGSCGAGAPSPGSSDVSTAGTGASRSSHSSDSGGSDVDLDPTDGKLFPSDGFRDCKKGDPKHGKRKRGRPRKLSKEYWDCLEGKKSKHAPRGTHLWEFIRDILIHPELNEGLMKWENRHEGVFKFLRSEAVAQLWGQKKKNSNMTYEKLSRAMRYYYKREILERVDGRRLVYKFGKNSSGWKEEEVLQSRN
# Outline: as §1
# [18] = target: CRX (Homo sapiens, UniProt O43186 1-299); details: protein: recombinant; tags: N-terminal GST; dsDNA, one strand shown
# Chain of CRX (O43186 whole entry): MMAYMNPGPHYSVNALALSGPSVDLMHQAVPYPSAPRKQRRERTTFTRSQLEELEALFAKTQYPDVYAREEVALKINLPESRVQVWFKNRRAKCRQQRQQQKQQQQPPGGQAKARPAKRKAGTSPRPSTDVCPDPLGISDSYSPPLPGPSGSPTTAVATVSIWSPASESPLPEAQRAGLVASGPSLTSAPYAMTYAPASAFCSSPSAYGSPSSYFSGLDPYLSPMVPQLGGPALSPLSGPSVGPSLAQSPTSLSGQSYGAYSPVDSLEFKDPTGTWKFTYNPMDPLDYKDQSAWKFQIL
# Outline: as §1
# [19] = target: ETV1 (Homo sapiens, UniProt P50549 1-477); details: protein: recombinant; tags: N-terminal GST; dsDNA, one strand shown
# Chain of ETV1 (P50549 whole entry): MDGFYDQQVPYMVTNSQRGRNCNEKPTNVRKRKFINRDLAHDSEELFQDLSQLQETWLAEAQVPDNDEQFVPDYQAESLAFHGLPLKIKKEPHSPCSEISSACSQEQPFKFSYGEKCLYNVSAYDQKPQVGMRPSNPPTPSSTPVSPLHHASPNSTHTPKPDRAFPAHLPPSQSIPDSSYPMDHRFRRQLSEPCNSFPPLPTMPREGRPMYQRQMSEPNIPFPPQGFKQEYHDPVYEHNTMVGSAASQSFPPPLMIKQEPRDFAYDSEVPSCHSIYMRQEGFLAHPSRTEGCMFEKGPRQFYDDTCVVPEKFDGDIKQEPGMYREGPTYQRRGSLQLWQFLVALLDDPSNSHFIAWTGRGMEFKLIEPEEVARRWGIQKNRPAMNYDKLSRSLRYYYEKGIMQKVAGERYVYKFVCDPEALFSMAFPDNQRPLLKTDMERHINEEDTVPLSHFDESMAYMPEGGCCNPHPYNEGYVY
# Outline: as §1
sequence,measurement,setting,value
CTCATT,binding signal,[1],"1.45 fold enrichment (6-mer frequency, TF over GST control)"
same,binding signal,[2],"1.32 fold enrichment (6-mer frequency, TF over GST control)"
same,binding signal,[3],"1.44 fold enrichment (6-mer frequency, TF over GST control)"
same,binding signal,[4],"1.38 fold enrichment (6-mer frequency, TF over GST control)"
same,binding signal,[5],"1.55 fold enrichment (6-mer frequency, TF over GST control)"
same,binding signal,[6],"1.57 fold enrichment (6-mer frequency, TF over GST control)"
same,binding signal,[7],"1.82 fold enrichment (6-mer frequency, TF over GST control)"
same,binding signal,[8],"1.61 fold enrichment (6-mer frequency, TF over GST control)"
same,binding signal,[9],"1.12 fold enrichment (6-mer frequency, TF over GST control)"
same,binding signal,[10],"1.44 fold enrichment (6-mer frequency, TF over GST control)"
same,binding signal,[11],"1.41 fold enrichment (6-mer frequency, TF over GST control)"
same,binding signal,[12],"1.36 fold enrichment (6-mer frequency, TF over GST control)"
same,binding signal,[13],"1.29 fold enrichment (6-mer frequency, TF over GST control)"
same,binding signal,[14],"1.52 fold enrichment (6-mer frequency, TF over GST control)"
same,binding signal,[15],"1.63 fold enrichment (6-mer frequency, TF over GST control)"
same,binding signal,[16],"1.49 fold enrichment (6-mer frequency, TF over GST control)"
same,binding signal,[17],"1.35 fold enrichment (6-mer frequency, TF over GST control)"
same,binding signal,[18],"1.45 fold enrichment (6-mer frequency, TF over GST control)"
same,binding signal,[19],"1.52 fold enrichment (6-mer frequency, TF over GST control)"
